Source: PubChem BioAssay AID686979 (National Center for Advancing Translational Sciences (NCATS), 2013)
“And” between values parts separate entries of the source, which are not always exact repeats. Equal entries are not always repeated. Out of some 420,000 compounds screened, about 50,000 (12%) were called active. Another 26% or so got no clear call; they are omitted. The sample as a whole holds a higher share of actives than the screen did. Unmarked numbers belong to inactive results. Calls follow the shape of the dose curve; as a rule, active = well fitted inhibition curve with a large enough effect; inconclusive = small, poorly fitted or top-dose-only effect; inactive = flat fitted curve, though single readings scatter.

Assay: qHTS for Inhibitors of human tyrosyl-DNA phosphodiesterase 1 (TDP1): qHTS in cells in presence of CPT; also: nearly all actives have a fitted effect of over 55% in size
Conditions: chicken DT40 Tdp1-/-;hTDP1 cells + 20 nM CPT, ATP luminescence, 48 h; series mostly up to 46.2 µM; activity change, negative = growth inhibition: at the top concentration
Procedure, shortened: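 Cell growth measured by CellTiter-Glo luminescence after a minimum 48 h, 37 C compound exposure with 20 nM CPT in Tdp1-knockout DT40 cells stably expressing hTDP1, seeded 400/well; qHTS titration format.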
% is scaled to controls: 0 for no effect and ±100 for the full control effect; potency is read from the fitted curve at half-maximal effect.

Structure (SMILES) | activity change, negative = growth inhibition [%] | Potency
CCc1nc2c(OCC(N)=O)cccn2c1N(C)C(=O)c1ccc(OC)cc1 | -52.9 | –
CCOC(=O)N1CCN(C(c2cccnc2)c2ccc3cccnc3c2O)CC1 (stereo unspecified) | – | 3.66 µM (active)
Nc1ccc(C(=O)OCC(=O)NC2CCS(=O)(=O)C2)cc1[N+](=O)[O-] (stereo unspecified) | -10.4 | –
CCc1cc(-c2nnc(SCC(=O)NC3CC3)n2C)cs1 | 22.9 | –
Cc1csc(NCC(=O)c2c[nH]c3ccccc23)n1 | 12.2 | –
C/C(=N\NC(=S)NCc1ccccc1)C1CCCCC1 | – | 6.51 µM (active)
CC(=O)N/C(=C/c1ccc(Cl)cc1)C(=O)NCCc1c[nH]c2ccccc12 | -13.8 | –
CC(=O)Nc1ccc(S(=O)(=O)N2CCN(CCCOc3cc(C)ccc3C)CC2)cc1 | – | 25.9 µM (active)
CCCCCCC(=O)Nc1nc(C)c(-c2csc(Nc3cccc(OC)c3)n2)s1 | – | 20.6 µM (active)
COc1ccc(C2Sc3ccccc3NC3=C2C(=O)c2ccccc23)c(OC)c1OC (stereo unspecified) | – | 1.84 µM (active)
O=C(Nc1ccccc1F)c1ccc(Cn2cc(Br)cn2)cc1 | -29.2 | –
O=[N+]([O-])c1ccccc1S(=O)(=O)Nc1cccc2cccnc12 | – | 794 nM (active) and 3.26 µM (active)
COc1ccc(C(=O)N2CCC(C(=O)Nc3ccc(C)cc3)CC2)cc1 | – | 18.4 µM (active)
COc1cc(/C=C2\SC(=O)NC2=O)ccc1OCc1ccc(Cl)nc1 | -1.3 | –
COc1ccc(Cl)cc1NC(=O)CSc1nc2ccccc2c2nc(-c3ccccc3)nn12 | -13.4 | –
COc1cccc(OCC(=O)NCCS(=O)(=O)N2CCN(c3ccccc3)CC2)c1 | -18.7 | –
O=S(O)CNc1ccc(S(=O)(=O)c2ccc(NCS(=O)O)cc2)cc1 | 7.21 | –
CC1(C(=O)NS(=O)(=O)Cc2cccc(Cl)c2)CCN1C(=O)Cc1ccc(Cl)cc1Cl (stereo unspecified) | -18.1 | –
Cc1cc(C)c2c(-n3cccc3)c(NC(=O)OCc3ccccc3)sc2n1 | -26.1 | –
CN(C(=O)COC(=O)Cn1cnc2c1c(=O)n(C)c(=O)n2C)C1(C#N)CCCCC1 | -11.2 | –
Fc1ccc(-c2nc(Nc3cccc(Cl)c3)nc3c2COc2ccccc2-3)cc1 | -23.3 | –
CN(C)c1ccc(C(CNC(=O)c2ccc(F)cc2)c2c[nH]c3ccccc23)cc1 (stereo unspecified) | – | 18.4 µM (active)
O=C(NCc1ccncc1)C1CCCN(S(=O)(=O)c2ccc(Br)cc2)C1 (stereo unspecified) | -26 | –
O=S(=O)(Nc1cc(Cl)ccc1N1CCOCC1)c1ccccc1Cl | -20.2 | –
COc1cc(NC(=O)CSc2nnc3ccc(-c4ccncc4)nn23)cc(OC)c1 | -4.16 | –
COc1ccc(OC)c(CNC(=O)C2CCCN(c3nc4ccccc4o3)C2)c1 (stereo unspecified) | -4.53 | –

Structure (SMILES) | activity change, negative = growth inhibition [%] | Potency
O=C(O)/C=C/c1ccc(S(=O)(=O)N2CCCCCC2)cc1 | 9.25 | –
Cc1cc(N2C(=O)C(=O)/C(=C(/O)c3ccccc3)C2c2cccc(Br)c2)no1 (stereo unspecified) | -28.5 | –
Nc1nc(Sc2ncccc2[N+](=O)[O-])n[nH]1 | -12 | –
Oc1ccccc1/C=N/n1c(-c2cccs2)n[nH]c1=S | -9.02 | –
Cc1ccccc1NC(=O)c1cc(S(=O)(=O)Nc2cccc(C(=O)O)c2)ccc1Cl | -2.45 | –
Cc1c(Cl)cccc1NC(=O)CCC(=O)N/N=C/c1ccco1 | -12.2 | –
Cc1cc(-c2ccc(C)c(S(=O)(=O)N3c4ccccc4CC3C)c2)on1 (stereo unspecified) | – | 18.4 µM (active)
COC(=O)Nc1ccc(S(=O)(=O)Nc2cc(OC)nc(OC)n2)cc1 | 3.17 | –
CCCc1cc(=O)[nH]c(SCC(=O)N2C(C)CCCC2C)n1 (stereo unspecified) | 6.83 | –
CC(CCc1ccccc1)NC(=O)COC(=O)c1ccc(F)cc1 (stereo unspecified) | 3.85 | –
C=CCN1C(=O)C2(OCCCO2)c2cccc(Cl)c21 | -7.94 | –
CSC1=N/C(=C\C=C\c2cccs2)C(=O)S1 | – | 14.6 µM (active)
O=C(c1cccnc1)N(Cc1ccccc1)C(=O)c1cccnc1 | -2.33 | –
COc1cccc(-c2ccc(C#N)c(SCC(=O)NCCc3ccc(Cl)cc3)n2)c1 | -4.8 | –
Cc1ccc(S(=O)(=O)n2cnc3ccccc32)c(C)c1 | -14 | –
CCOC(=O)c1c(/N=C/c2cc(C)ccc2O)sc2c1CCC2 | 11.4 | –
COC(=O)c1ccccc1NS(=O)(=O)c1ccc2c(c1)CCCN2C(C)=O | -17 | –
O=C1C(c2ccccn2)=[N+]([O-])c2ccccc21 | -28.8 | –
CN1C(=O)[C@H]2[C@@H](C3CC3)N3C(=O)CN(Cc4ccccc4)C(=O)[C@@]3(C)[C@H]2C1=O | 28.2 | –
Cc1ccsc1CN(C(=O)c1oc2ccc(Br)cc2c1C)C1CCS(=O)(=O)C1 (stereo unspecified) | – | 9.2 µM (active)
NC1=CC(=O)C(=O)c2cccnc21 | – | 3.66 µM (active)
CCc1cccc(C)c1N1C(=O)CN(Cc2ccccc2)C1=S | -2.8 | –
Cc1cccc(C)c1NC(=O)CNC(=O)c1c(C)nn(-c2ccccc2)c1C | -8.65 | –
CCC(=C/c1sc2ccc3ccccc3c2[n+]1C)/C=C1\Sc2ccc3ccccc3c2N1C | – | 0.231 µM (active)
CCS(=O)(=O)c1ccc(-c2cccc(NC(=O)c3ccc(Br)o3)c2)nn1 | 3.85 | –
O=S(=O)(c1cccs1)N1CCN(Cc2ccccc2)CC1 | -12.6 | –

Structure (SMILES) | activity change, negative = growth inhibition [%] | Potency
O=[N+]([O-])c1ccc(/C=C/c2ccc3cccnc3c2)cc1 | – | 7.94 µM (active)
CCCc1cc(=O)[nH]c(SCC(=O)Nc2ccc(S(=O)(=O)N3CCCC3)cc2)n1 | 8.44 | –
O=C(O)c1ccccc1/C=N/Nc1ccc(S(=O)(=O)Nc2ccc(Cl)cc2)cc1[N+](=O)[O-] | -4.1 | –
Nc1cc(=O)n(Cc2ccccc2)c(=O)n1Cc1ccccc1 | -10.3 | –
Cc1cc(C)cc(C(=O)NC2C(=O)N3C(C(=O)O)=C(CSc4nnc(C)s4)CSC23)c1 (stereo unspecified) | -7.95 | –
C/C(N)=C(/C#N)C(=O)COC(=O)C1=NN(c2ccccc2)C(=O)CC1 | 1.55 | –
C=CC[C@@H](CC(=O)NCCO)C(=O)N[C@H](C)COC(=O)[C@@H](CC=C)CC(=O)OC(C)(C)C | -17.2 | –
O=C(c1ccc(NS(=O)(=O)c2ccc3[nH]c(=O)[nH]c3c2)cc1)N1CCCCC1 | 5.76 | –
COc1ccc(C(=O)NCc2ccccc2C)cc1S(=O)(=O)NC1CCCC1 | -4.79 | –
CCN1C(=O)N[C@@H](c2ccccc2)C(C(=O)OC)=C1C | -10.8 | –
O=C(NCCCNC(=O)NC1CCCCC1)NC1CCCCC1 | -19.5 | –
CSc1ccc(CCNC(=O)c2cnn(-c3ccccc3)c2-n2cccc2)cc1 | – | 18.4 µM (active)
Oc1ccc(-c2nnc(Nc3ccccc3)c3ccccc23)cc1 | -4.05 | –
COC(=O)[C@@H]1C[C@H]2CC[C@H](O)C[C@H]2N1Cc1ccc(N2CCN(C)CC2)cc1 | 2.1 | –
CN(CC(=O)NCCc1ccc(S(N)(=O)=O)cc1)CC(=O)Nc1ccc(Cl)cc1 | 1.45 | –
Cn1c(CNC(=O)C(C)(C)C)nc2ccccc21 | 6.61 | –
Cc1c(C(=O)NNC(=O)c2ccncc2)oc2ccccc12 | 22.9 | –
CN(CC(=O)Nc1ccccc1Cl)C(=O)c1ccccc1SCC(=O)N1CCCC1 | 1.16 | –
Cc1[nH]c2ccccc2c1C(=O)CN1CC(C)CC(C)C1 (stereo unspecified) | – | 11.6 µM (active)
Cc1cccc(C(=O)OCC(=O)Nc2sccc2C(N)=O)c1C | 6.25 | –
Cc1ccccc1OCCC(=O)OCC(=O)NCCc1ccc(S(N)(=O)=O)cc1 | -4.61 | –
CCOc1ccc(N(CC(=O)Nc2ccccc2F)S(=O)(=O)c2c(C)[nH]c(=O)[nH]c2=O)cc1 | -10 | –
Cc1cccc(Nc2cc(C)nc(-n3nc(C)cc3C)n2)c1 | – | 3.26 µM (active)
CNc1cncc(-c2ccc(NS(C)(=O)=O)cc2)n1 | – | 2.91 µM (active)
O=C(/C=C/c1cn(CC(O)CN2CCc3ccccc32)c2ccccc12)c1ccc(Br)cc1 (stereo unspecified) | – | 18.4 µM (active)
CC(=O)c1ccc(N2CCN(C(=O)CCNC(=O)Cn3ccc4ccccc4c3=O)CC2)cc1 | -22.6 | –

Structure (SMILES) | activity change, negative = growth inhibition [%] | Potency
O=C(Nc1ccc(CN2CCOCC2)cc1)c1cc(Cl)ccc1Cl | -5.65 | –
O=C(COC(=O)c1cccnc1Cl)Nc1ccc(S(=O)(=O)N2CCOCC2)cc1 | -4.85 | –
CCCCN1C(=O)C(CC(=O)NCc2cccs2)CC(C(=O)N2CCCCCC2)=C1C (stereo unspecified) | -24.1 | –
CC(=O)Nc1ccc(NC(=O)CSc2nnc(C3CC3)n2-c2ccccc2)cc1 | -16.4 | –
Cc1ccc(NC(=O)Cn2c(C)csc2=O)cc1 | 5.41 | –
COc1ccc(CCn2c3c(c(=O)[nH]c2=S)CN(C(C)C)CN3)cc1OC | -13 | –
COC(=O)C[C@@H]1C=C[C@@H](NS(=O)(=O)c2cccc(OC)c2)[C@@H](CO)O1 | 3.28 | –
O=C1CC(N2CCN(c3ccc(F)cc3)CC2)C(=O)N1c1ccccc1 (stereo unspecified) | -10.3 | –
CCOc1ccc(N(C(=O)c2snc(C(N)=O)c2N)C(C(=O)NCC2CCCO2)c2c[nH]c3ccccc23)cc1 (stereo unspecified) | -75.3 | –
COc1ccc(C(=O)NC(C)c2nccs2)cc1OC1CCN(C(C)C)CC1 (stereo unspecified) | -0.147 | –
CCOc1ccc2nc(C(=O)N3CCCC(C)C3)sc2c1 (stereo unspecified) | -15.4 | –
CCOC(=O)c1ccc(NC2Nc3cc(C)nn3S2)cc1 (stereo unspecified) | -0.261 | –
CC(=O)N1c2ccc(S(=O)(=O)N(C)CC(=O)N(C)Cc3ccccc3)cc2CC1C (stereo unspecified) | -18.2 | –
Cc1cc(NS(=O)(=O)c2ccc(NC(=O)C(C)Oc3cccc(C)c3C)cc2)nc(C)n1 (stereo unspecified) | 7.99 | –
CSCC(NS(=O)(=O)c1ccc(C)cc1)C(=O)O (stereo unspecified) | 10.7 | –
N#Cc1ccccc1NC(=O)c1ccc2c(c1)OCO2 | -4.16 | –
O=C(O)C1=C/C(=C/C=[N+]2c3cc(O)c(O[C@H]4OC(CO)[C@@H](O)[C@@H](O)[C@@H]4O)cc3C[C@@H]2C(=O)[O-])C[C@H](C(=O)O)N1 (stereo partly specified) | 1.31 | –
CC(C)C(=O)Nc1ccc2c(c1)oc1ccccc12 | -28.2 | –
CCCCNc1ccc(-c2nc(-c3ccncc3)no2)cc1[N+](=O)[O-] | -27.8 | –
O=C(CN1CCN(c2ccc(Cl)cc2)CC1)N1CCCC1 | -27.3 | –
CCCCc1nc(SCC(=O)Nc2nnc(C(C)C)s2)n[nH]1 | -21.8 | –
O=C(Nc1ccccc1Cl)Nc1cccc2cccnc12 | -28.4 | –
Cc1ccc(C(=O)NCC(=O)OCC(=O)NC2CCCCCCC2)cc1 | 2.91 | –
